Measured values reported in PubChem BioAssay (NCI).
Compounds without any hit were thinned out: in the full panel of roughly 79,000, 15% have a hit. Activity calls are given as the source filed them. No stated cut-off is given here; in the data, active means growth inhibition above about 70%; inactive means the rest.

Assays:
[1] = NCI Yeast Anticancer Drug Screen. Data for the rad52 strain (AID 147);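 further: 0% = growth of vehicle-treated control cultures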; conditions: S. cerevisiae rad52 mutant growth inhibition, hits give high values
Summary of the method: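 Measured: yeast growth inhibition. System: strain with a defined DNA damage repair alteration. Reference: vehicle-treated control cultures.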

[2] = NCI Yeast Anticancer Drug Screen. Data for the wt1 strain (AID 149);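 further: 0% = growth of vehicle-treated wt1 cultures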; conditions: S. cerevisiae wt1 strain (SPY 50644) growth inhibition, hits give high values
Summary of the method: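 The wt1 strain was treated with compounds, and growth was compared with vehicle-treated cultures to give inhibition.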

[3] = NCI Yeast Anticancer Drug Screen. Data for the rad50EPP+ strain (AID 151);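 further: 0% = growth of vehicle-treated control cultures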; conditions: S. cerevisiae rad50 mutant strain, hits give high values
Summary of the method: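 One strain with a rad50 alteration (rad50EPP+) was compound-treated, its growth then compared to that of vehicle controls.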

[4] = NCI Yeast Anticancer Drug Screen. Data for the mgt1 strain (AID 153); conditions: S. cerevisiae mgt1 mutant growth inhibition, hits give high values
Summary of the method: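 After exposure of the mgt1 yeast mutant to compound, growth was measured and reported as inhibition compared with vehicle controls.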

[5] = NCI Yeast Anticancer Drug Screen. Data for the rad50 strain (AID 155);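 further: 0% = growth of vehicle-only cultures of the same strain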; conditions: S. cerevisiae rad50 strain growth inhibition, hits give high values
Summary of the method: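 Cells are treated with compound, grown, and their growth is then scored against vehicle-only cultures of the same repair-deficient yeast strain.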

[6] = NCI Yeast Anticancer Drug Screen. Data for the mec2-1 strain (AID 157); conditions: S. cerevisiae mec2-1 strain, hits give high values
Summary of the method: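 Test agents were screened against the mec2-1 yeast strain, with defined DNA repair or cell cycle alteration. Growth was scored as inhibition against vehicle-only controls.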

[7] = NCI Yeast Anticancer Drug Screen. Data for the rad14 strain (AID 159);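 further: 0% = growth of vehicle-treated control cultures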; conditions: S. cerevisiae rad14 strain growth inhibition, hits give high values
Summary of the method: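 Readout: yeast growth inhibition, referenced to vehicle-only cultures. Strain bears a defined alteration in DNA damage repair.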

[8] = NCI Yeast Anticancer Drug Screen. Data for the sgs1 mgt1 strain (AID 161);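 further: 0% = growth of cultures given vehicle only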; conditions: S. cerevisiae sgs1 mgt1 strain, hits give high values
Summary of the method: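 Test agents were incubated with a DNA-repair-mutant yeast strain. Growth was then read and compared against vehicle-treated controls.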

[9] = NCI Yeast Anticancer Drug Screen. Data for the CLN2oe strain (AID 163);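 further: 0% = growth of vehicle-only control cultures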; conditions: S. cerevisiae CLN2oe strain, hits give high values
Summary of the method: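 Here, growth inhibition in a cell-cycle-altered yeast strain after compound exposure was quantified against vehicle control growth.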

[10] = NCI Yeast Anticancer Drug Screen. Data for the cln2 rad14 strain (AID 165);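 further: 0% = growth equal to vehicle treated cultures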; conditions: S. cerevisiae cln2 rad14 strain, hits give high values
Summary of the method: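 Growth of compound-exposed yeast (cln2 rad14 genotype) measured and expressed as inhibition relative to vehicle.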

[11] = NCI Yeast Anticancer Drug Screen. Data for the bub3 strain (AID 167); conditions: S. cerevisiae bub3 mutant strain, hits give high values
Summary of the method: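 Part of a panel of yeast mutants defective in DNA damage repair or cell cycle regulation. Each strain is grown with compound, and inhibition is calculated relative to solvent-treated cultures.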

[12] = NCI Yeast Anticancer Drug Screen. Data for the mlh1 strain (AID 171);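 further: 0% = growth of vehicle-treated control cultures of the same strain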; conditions: S. cerevisiae mlh1 strain growth inhibition, hits give high values
Summary of the method: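 Here the genetically defined yeast mutant is grown with each compound, and the extent to which its growth falls below that of vehicle-exposed cells is reported.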

[13] = NCI Yeast Anticancer Drug Screen. Data for the sgs1 strain (AID 173);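 further: 0% = growth of vehicle-only control cultures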; conditions: S. cerevisiae sgs1 mutant, hits give high values
Summary of the method: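 Relative growth inhibition, referenced to vehicle, was determined in a yeast strain with a defined alteration affecting DNA damage repair or cell cycle control after compound exposure.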

[14] = NCI Yeast Anticancer Drug Screen. Data for the mlh1 rad18 strain (AID 175); conditions: S. cerevisiae mlh1 rad18 strain growth inhibition, hits give high values
Summary of the method: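 In this whole-cell yeast screen, a strain with altered DNA damage repair is challenged with compound, and its growth is measured against matched vehicle-treated controls.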

[15] = NCI Yeast Anticancer Drug Screen. Data for the rad18 strain (AID 177); conditions: S. cerevisiae rad18 mutant growth inhibition, hits give high values
Summary of the method: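 Screen uses a yeast strain with a defined lesion in DNA damage repair; compound effect is read as loss of growth compared to untreated vehicle cultures.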

[16] = at 5.0 µM (retest, dose inferred, filed as 0.5)
[17] = at 50.0 µM (retest, dose inferred, filed as 5.0)

Measured: growth inhibition

CCCCCCCCCCCCNC(C)=O
active: [5]; [17] 93% | [5]; at 50.0 µM 81.3% | [5]; at 100.0 µM 90% | [6]; [17] 78% | [6]; at 50.0 µM 83% | [8]; [17] 88% | [8]; at 50.0 µM 81% | [11]; [17] 91% | [11]; at 50.0 µM 80% | [12]; at 100.0 µM 72% | [14]; [17] 94% | [14]; at 50.0 µM 91.8%
inactive: [1]; at 1.2 µM -5% | [1]; at 3.7 µM -7% | [1]; at 11.0 µM -8% | [1]; at 33.0 µM -12% | [1]; at 100.0 µM 54% | [2]; at 1.2 µM -6% | [2]; at 3.7 µM -6% | [2]; at 11.0 µM -8% | [2]; at 33.0 µM -7% | [2]; at 100.0 µM 9% | [3]; at 1.2 µM -2% | [3]; at 3.7 µM 1% | [3]; at 11.0 µM 7% | [3]; at 33.0 µM 14% | [3]; at 100.0 µM 26% | [4]; at 1.2 µM -2% | [4]; at 3.7 µM -6% | [4]; at 11.0 µM -5% | [4]; at 33.0 µM -14% | [4]; at 100.0 µM 14% | [5]; at 1.2 µM -10% | [5]; at 3.7 µM -8% | [5]; [16] -165% | [5]; at 11.0 µM 2% | [5]; at 33.0 µM 3% | [6]; at 1.2 µM 2% | [6]; at 3.7 µM -3% | [6]; [16] -47% | [6]; at 11.0 µM 8% | [6]; at 33.0 µM 3% | [6]; at 100.0 µM 3% | [7]; at 1.2 µM -3% | [7]; at 3.7 µM 0% | [7]; at 11.0 µM -2% | [7]; at 33.0 µM 1% | [7]; at 100.0 µM 40% | [8]; [16] -63% | [9]; at 1.2 µM -1% | [9]; at 3.7 µM -1% | [9]; at 11.0 µM 0% | [9]; at 33.0 µM -4% | [9]; at 100.0 µM -2% | [10]; [16] -61% | [10]; [17] -2% | [10]; at 50.0 µM 15.3% | [11]; at 1.2 µM -9% | [11]; at 3.7 µM -3% | [11]; [16] -62% | [11]; at 11.0 µM -2% | [11]; at 33.0 µM -1% | [11]; at 100.0 µM 13% | [12]; at 1.2 µM 6% | [12]; at 3.7 µM -8% | [12]; at 11.0 µM -4% | [12]; at 33.0 µM -6% | [13]; at 1.2 µM -2% | [13]; at 3.7 µM -3% | [13]; at 11.0 µM -3% | [13]; at 33.0 µM -4% | [13]; at 100.0 µM 43% | [14]; [16] -116% | [15]; at 1.2 µM -4% | [15]; at 3.7 µM -4% | [15]; at 11.0 µM -2% | [15]; at 33.0 µM -3% | [15]; at 100.0 µM 61%
